Measurements: paper PMC5540273 (PLoS ONE, 2017)

test system: T1, RSK4(Kin.Dom.2-C-terminal)
T1 construct: gene RPS6KA6
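Also: kd values determined as follow-up on hits from a single-replicate KINOMEscan panel screen.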

Structure (SMILES)	Kd [nM]
CCc1nc(-c2cccc(C)c2)c(-c2ccncc2)s1	120
Nc1nc(-c2ccccc2F)c(-c2ccnc3ccccc23)s1 [GW560459]	28
OCCCNc1nccc(-c2c(-c3cccc(C(F)(F)F)c3)nn3cc(C(F)(F)F)ccc23)n1 [GW630813]	2700
